Screening results (PubChem)
Tau fibril ThT: inhibitors of human tau fibril formation, thioflavin T binding; Potency, µM (top dose mostly 57.4 µM), without a hit: at the highest dose activity, negative = inhibition, actives largely listed as inhibitors; AID 1460; P10636; actives 2.1% (n = 270,000); recombinant tau K18 P301L, heparin-induced fibrillization, ThT fluorescence; further: potency means the concentration at half of the fitted maximal effect; on the % scale 0 is the no-effect control and ±100 the full control effect; nearly all actives have a fitted effect of over 55% in size
Target sequence (P10636 561-689 P618L limits assumed): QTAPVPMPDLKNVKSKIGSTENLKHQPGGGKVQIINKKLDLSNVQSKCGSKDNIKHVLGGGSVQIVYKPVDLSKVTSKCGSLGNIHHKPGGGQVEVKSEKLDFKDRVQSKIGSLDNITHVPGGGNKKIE
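Recombinant human tau K18 fragment […] carrying P301L, 15 uM unlabeled plus 0.24 uM Alexa 594-labeled, was fibrillized with 20 uM heparin in 100 mM sodium acetate pH 7 for 6 hr at 37 C; 30 uM ThT fluorescence read after 1 hr.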
Tau FP inhib: inhibitors of human tau fibril formation; P10636; K18 P301L tau heparin fibrillization, Alexa594 FP, 6 h; Potency, µM (titrated, usually from 57.7 µM), inactives show at the highest dose activity, negative = inhibition, usual class: inhibitors; actives 0.39% (n = 280,000); AID 1468; further: potency means the concentration at half of the fitted maximal effect; on the % scale 0 is the no-effect control and ±100 the full control effect; nearly all actives have a fitted effect of over 55% in size
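Heparin (20 uM) drove fibril formation of recombinant tau K18 P301L, 15 uM unlabeled with 0.24 uM Alexa 594 label, for 6 hr at 37 C in 100 mM sodium acetate pH 7. Fluorescence polarization (555/632 nm) read 1 hr after 30 uM ThT.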
Tau fluor counter: counter-screen for tau fibril formation inhibitors | tau K18 P301L Alexa594 fluorescence, heparin fibrillization | Potency, µM (titrated, usually from 57.7 µM), without a hit: top-dose activity change, negative = decrease | actives 0.93% (n = 280,000); further: potency means the concentration at half of the fitted maximal effect; on the % scale 0 is the no-effect control and ±100 the full control effect; nearly all actives have a fitted effect of over 55% in size
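Human K18 P301L tau (15 uM unlabeled plus 0.24 uM Alexa 594-labeled, final) in 100 mM sodium acetate pH 7 was mixed with compound and 20 uM heparin and incubated 6 hr at 37 C.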
Sfp PPTase inh: inhibitors of Bacillus subtilis Sfp phosphopantetheinyl transferase. actives 3.5% (n = 310,000). Potency, µM, without a hit: largest response in the series, negative = inhibition, actives largely listed as inhibitors. AID 1490. Biochemical Sfp PPTase activity, qHTS;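 further: the enzyme is Sfp with the accession as filed and its product quenches rhodamine fluorescence; potency means the concentration at half of the fitted maximal effect; 0% = enzyme reaction without inhibitor and -100% = no enzyme wells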
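Step 1, compound plus 15 nM Sfp-PPTase, 15 min, room temperature. Step 2, add rhodamine-CoA (5 uM) and BHQ-2-YbbR (12.5 uM). Step 3, read 525/598 nm fluorescence at 0 and 30 min.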
Coupling enz: coupling enzyme interference in Giardia aldolase counter-screen; actives 0.67% (n = 290,000); AID 2472; coupling enzyme system counterscreen, AmpLite Red fluorescence; activity change, negative = inhibition, % at 58.2 µM, hits read low; in the data active means activity change below about -30%; further: on the % scale 0 is the no-effect control and ±100 the full control effect
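Counterscreen lacking aldolase: glyceraldehyde-3-phosphate coupling-enzyme reagent preincubated 10 min at RT with compound (at 57.5 uM final), then substrate/coupling system with AmpLite Red added; fluorescence read at 525/598 nm after 20 min RT.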
Tau fibril TEM: Blocks tau fibril formation, electron microscopy; recombinant tau K18 P301L fibrillization, TEM grading; stronger effect = higher value; AID 1719; fibril grade (0 = clumped fibrils, 4 = only tiny pieces) (no concentration beside the values); shares compounds with Tau fibril ThT; actives 70% (n = 45);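 active means compounds whose electron micrographs showed tau fibrils broken into shorter filaments or fragments, graded high on fibril breakup; inconclusive means micrographs gave an unclear fibril picture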
tau fibril sed: reduces sedimented tau K18 P301L aggregates; shares compounds with Tau fibril ThT; recombinant tau K18 P301L (four-repeat tau fragment), sedimentation SDS-PAGE densitometry; inhibition, % at 100 µM; actives 50% (n = 110); AID 1720; in the data active means inhibition above about 40%; inconclusive means no clear call, values can overlap the other calls; inactive means below about 18%
Sfp inh conf: Sfp phosphopantetheinyl transferase inhibition, confirmation | shares compounds with Sfp PPTase inh | Sfp PPTase enzymatic assay, qHTS titration | Potency, µM (highest dose often 114 µM), for the others: top-dose activity change, negative = inhibition, hits mostly inhibitors | actives 79% (n = 380);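 further: potency means the concentration at half of the fitted maximal effect; plate controls were uninhibited Sfp reaction for no effect and no enzyme control for full effect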
Target sequence (Q9F4F7 whole entry, looked up): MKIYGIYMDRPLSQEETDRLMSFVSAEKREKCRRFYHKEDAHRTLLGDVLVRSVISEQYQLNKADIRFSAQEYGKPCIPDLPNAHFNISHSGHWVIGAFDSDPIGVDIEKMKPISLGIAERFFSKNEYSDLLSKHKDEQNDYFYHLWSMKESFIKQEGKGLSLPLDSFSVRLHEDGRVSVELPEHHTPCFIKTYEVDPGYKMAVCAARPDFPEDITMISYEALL
Sfp PPTase gel: Inhibits B. subtilis Sfp phosphopantetheinylation | purified Sfp, gel-based phosphopantetheinylation read-out | shares compounds with Sfp PPTase inh | actives 20% (n = 210) | Potency, µM, actives largely listed as inhibitors;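 active means potency below 100 µM; inconclusive means dose-dependent response but potency above 100 µM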;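 further: band intensities scaled against SCH202676 control wells before curve fitting; potency is an IC50 for inhibitors of Sfp transfer activity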
Active calls of the source: *; i = inactive; ? = inconclusive; nt = no result given; ! = repeats disagree; [ ] = dose if it differs, or a comment. Most compounds without a hit are left out; they make up all but 5.2% or so of the library. Unless noted, the call rests on the fitted dose curve; in most records, active means well fitted curve in the direction sought with a large enough effect; inconclusive means small, poorly fitted or top-dose-only effect, or another doubt; inactive means no such curve, though single readings can be large; an effect the other way counts as inactive or inconclusive.

SMILES	Tau fibril ThT	Tau FP inhib	Tau fluor counter	Sfp PPTase inh	Coupling enz	Sfp inh conf	others
COc1ccccc1NC(=O)c1c(NCc2ccc(OC)c(OC)c2OC)sc2c1CCC2	?	4%	-22%	nt	nt	nt
O=C1NC(c2ccccc2)(C(F)(F)F)SC2=CCCCCN12 (stereo not drawn)	?	-14%	-4%	20µM*	0	47µM*	Sfp PPTase gel=i
CC(=O)N1N=C(c2ccc(C)cc2)CC1c1cn(-c2ccccc2)nc1-c1cccs1 (stereo not drawn)	?	-2%	-22%	nt	nt	nt
COC(=O)Oc1nsnc1N1CCOCC1	?	?	-16%	13µM*	-1	11µM*
COCCc1nn2c(=O)cc(COC(=O)C(c3ccccc3)c3ccccc3)nc2s1	-13%	3%	5%	nt	nt	nt
Cc1ccccc1Cc1n[nH]c(=S)n1N	8%	3%	9%	-30%	-2	nt
N#Cc1ccccc1Cn1c(=O)n(CCCCC(=O)NCc2ccc3c(c2)OCO3)c(=O)c2ccccc21	-4%	-6%	-15%	nt	nt	nt
COC(=O)c1c(NC(=O)c2ccc(C)o2)sc2c1CCCCC2	?	-9%	-11%	14µM*	-7	37µM*	Sfp PPTase gel=i
COc1cc(/C=C(\C#N)C(=O)N2CCOCC2)cc(Br)c1O	?	-10%	-20%	-8%	-7	nt
COc1cccc(Cn2c(SCC(=O)N3CCN(c4ccc(F)cc4)CC3)nc3ccccc32)c1	-13%	0%	-4%	nt	nt	nt
CCN1C(=O)S/C(=C/c2cn(C)c3ccccc23)C1=O	10%	-3%	8%	5%	1	nt
Cc1cc(NC(=O)CN2C(=O)CC(c3ccco3)Sc3ccccc32)no1 (stereo not drawn)	13%	13%	7%	2.5µM*	1	15µM*	Sfp PPTase gel=i
O=C(O)c1ccc(-n2c(=O)c3ccccc3c3ccccc3c2=O)cc1	2%	4%	-5%	7.9µM*	3	74µM*	Sfp PPTase gel=?
c1cncc(-c2nc(-c3ccco3)cs2)c1	?	?	-21%	7.9µM*	-4	15µM*
CCSc1nnc(NC(=O)C2CCCCC2C(=O)OCC(F)(F)C(F)F)s1 (stereo not drawn)	-2%	3%	4%	22µM*	-1	53µM*
Cn1nnc(NC(=S)NC(=O)c2ccco2)n1	-3%	10%	-7%	6.3µM*	-43*	?	Sfp PPTase gel=i
N[C@@H](Cc1ccccc1)c1nnc2sc(SCc3ccccc3)nn12	-16%	-2%	0%	45µM*	1	66µM*
CCC12CN3CC(C)(CN(C1)C3c1ccc(O)cc1O)C2=O (stereo not drawn)	3%	4%	-1%	nt	nt	nt
CN1C/C(=C/c2ccc(B(O)O)cc2)C(=O)/C(=C/c2ccc(B(O)O)cc2)C1	nt	nt	nt	?	-1	nt
O=C1c2cccc3c2[C@@H](CCC3)CN1[C@@H]1CN2CCC1CC2	nt	nt	nt	3%	nt	nt
COc1cc(NC(=O)CCNS(=O)(=O)c2ccc3c(c2)CCN3C(=O)C2CC2)cc(OC)c1	-9%	-5%	-18%	nt	nt	nt
CCOc1ccc(C(c2nnnn2C(C)(C)C)N2CCN(C(=O)c3ccco3)CC2)cc1 (stereo not drawn)	nt	nt	nt	-4%	1	nt
N[C@H](CC(=O)O)C(=O)O	3%	10%	6%	?	3	nt
CCOC(=O)c1ccc(N2CCN(c3cc(C)ccc3C)CC2)c(NC(=O)Nc2ccc(Cl)cc2)c1	3%	-10%	-25%	nt	nt	nt
Nc1c(-c2ccccc2)cc[nH]c1=O	nt	nt	nt	nt	nt	nt	tau fibril sed=9
SMILES	Tau fibril ThT	Tau FP inhib	Tau fluor counter	Sfp PPTase inh	Coupling enz	Sfp inh conf	others
CCOC(=O)c1nn(-c2ccc(C)cc2)c(=O)c2c(N)scc12	14µM*	?	?	3.5µM*	-55*	19µM*	tau fibril sed=?
Cc1ccc(C(=O)Nc2nc(=O)n(C(=O)CC(C)C)s2)cc1	?	?	-12%	16%	3	nt	tau fibril sed=12
Nc1scc2c(C(=O)O)nn(-c3ccccc3)c(=O)c12	nt	nt	nt	nt	nt	nt	tau fibril sed=84*
CC(=O)N1CCc2c(sc3c2c(=O)n(-c2ccccc2)c(=O)n3CC(=O)c2ccc(F)cc2)C1	1%	-9%	-4%	nt	nt	nt
Cn1c(=O)oc2cc(S(=O)(=O)NCCC(=O)Nc3ccc(F)cc3F)ccc21	-7%	-1%	-8%	nt	nt	nt
COc1cc(OC)cc(-c2nnc3n2N=C(c2cc(OC)ccc2OC)CS3)c1	nt	nt	nt	-6%	-1	nt
O=C(CSc1nc2ccc(S(=O)(=O)N3CCOCC3)cc2[nH]1)N1CCOCC1	28µM*	?	-26%	6.3µM*	1	3.7µM*
Cc1cc(O)c(C2=Nc3ccccc3SC(c3ccc(Cl)cc3)C2)c(=O)o1 (stereo not drawn)	?	-14%	-11%	14µM*	0	53µM*	Sfp PPTase gel=?
Cn1cc(Cl)c(C(=O)Nc2cccc(Cl)c2Cl)n1	-10%	3%	-4%	2%	0	nt	tau fibril sed=8
Cc1cc2nc3ccc(=[N+](C)C)cc-3sc2cc1N	1.1µM*	8.9µM*	?	25µM*	-42*	37µM*
CN1CCN(C(=S)C(=O)Nc2ccc(Br)cc2)CC1	?	?	-20%	1.3µM*	-37*	6.6µM*
Oc1ccccc1CNc1cccc2cccnc12	6.3µM*	?	16µM*[quencher]	7.9µM*	-22	42µM*	Tau fibril TEM=?;tau fibril sed=61*
CN1CCN(C(c2cccnc2)c2ccc3cccnc3c2O)CC1 (stereo not drawn)	8%	-7%	-3%	2.8µM*	-2	42µM*
O=C(Nc1c(C(=O)O)oc2ccccc12)c1ccc(C(F)(F)F)cc1	3%	2%	-5%	nt	nt	nt
Cc1c(C(=O)Nc2cccc(C(F)(F)F)c2)sc2nc[nH]c(=O)c12	-2%	-4%	-9%	nt	nt	nt
CC(=O)Nc1nc(C)c(-c2csc(Nc3ccc(O)cc3)n2)s1	8.9µM*	-12%	14µM*[quencher]	35µM*	-8	nt	Tau fibril TEM=0;tau fibril sed=?
Cc1ccc(C2=NN=C(NC(=O)CSc3nncn3C)SC2)cc1	22µM*	?	-18%	8.9µM*	-2	26µM*
O=C(NCc1ccc2c(c1)OCO2)c1cc2c(s1)CSC2	?	-13%	-23%	-8%	2	nt
O=C(Nc1ccc(OC(F)(F)F)cc1)Nc1cccc([N+](=O)[O-])c1	?	4.5µM*	1.8µM*[quencher]	?	-12	nt	tau fibril sed=13
